Assay outcomes from PubChem BioAssay.
ARNT-TACC3 inh – ARNT/TACC3 interaction disruption; inhibition, % at 9.99 µM; AlphaScreen His-ARNT PAS-B/GST-TACC3 binding, luminescence; TACC3 fragment carries E629A point mutation; Q9Y6A5; 390,000 compounds, 0.66% hits;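 active = mean inhibition of replicates at least 50% and at least half of replicates each reaching 50%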;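 also: 0% = complete ARNT plus TACC3 wells and 100% = ARNT alone without TACC3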
CFTR F508del cor – correctors of CFTR F508del function in bronchial epithelial cells. CFBE cells, YFP halide quenching; stimulated with forskolin plus potentiator P3; % fluorescence drop versus neutral controls. activity (quench increase), % at 7.58 µM. 350,000 compounds, 0.36% hits. AID 720511;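 active = mean added fluorescence quench of at least 8% versus neutral control, with both replicates also reaching 8%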;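 also: cells transiently co-express mutant CFTR-F508del with the halide-sensitive YFP; corrector assay measuring rescue of mutant channel to the surface after 24 h compound exposure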
rRNA inh HTS – inhibits bacterial ribosomal RNA function over humanized ribosomes; E. coli WT GFP vs humanized-ribosome RFP mutants, fluorescence, 24 h; hits give low values; DMSO median 0, no signal -100; GFP signal change (wild-type ribosome), % (concentration not given with the values); 350,000 compounds, 1.6% hits; AID 720706;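 active = significant combined selectivity score with lowered wild-type GFP, culture density cut under 30%, mutant RFP and density less affected; inactive = any of these conditions unmet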
PvdQ acylase – P. aeruginosa PvdQ acylase inhibition; purified PvdQ acylase, fluorescence plate reader; inhibition, % at 10 µM; 340,000 compounds, 0.063% hits; AID 488965; in the data active = inhibition above about 30%, passing the limit was not always enough;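 also: 0% = vehicle neutral wells and 100% = reference inhibitor wells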
ERAP1 HTS inh – inhibitors of human ERAP1 aminopeptidase. AID 652197. inhibition, % at 10.7 µM. recombinant ERAP1, Leu-AMC fluorescence, 60 min. Q9NZ08. 340,000 compounds, 0.15% hits;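 active = mean replicate inhibition of at least 30%, or all replicates individually reaching that 30% level; inactive = mean below 30% and not every replicate reaching it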;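 also: 0% = neutral control wells and 100% = L-leucinethiol positive control wells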
Target sequence (Q9NZ08 whole entry, looked up): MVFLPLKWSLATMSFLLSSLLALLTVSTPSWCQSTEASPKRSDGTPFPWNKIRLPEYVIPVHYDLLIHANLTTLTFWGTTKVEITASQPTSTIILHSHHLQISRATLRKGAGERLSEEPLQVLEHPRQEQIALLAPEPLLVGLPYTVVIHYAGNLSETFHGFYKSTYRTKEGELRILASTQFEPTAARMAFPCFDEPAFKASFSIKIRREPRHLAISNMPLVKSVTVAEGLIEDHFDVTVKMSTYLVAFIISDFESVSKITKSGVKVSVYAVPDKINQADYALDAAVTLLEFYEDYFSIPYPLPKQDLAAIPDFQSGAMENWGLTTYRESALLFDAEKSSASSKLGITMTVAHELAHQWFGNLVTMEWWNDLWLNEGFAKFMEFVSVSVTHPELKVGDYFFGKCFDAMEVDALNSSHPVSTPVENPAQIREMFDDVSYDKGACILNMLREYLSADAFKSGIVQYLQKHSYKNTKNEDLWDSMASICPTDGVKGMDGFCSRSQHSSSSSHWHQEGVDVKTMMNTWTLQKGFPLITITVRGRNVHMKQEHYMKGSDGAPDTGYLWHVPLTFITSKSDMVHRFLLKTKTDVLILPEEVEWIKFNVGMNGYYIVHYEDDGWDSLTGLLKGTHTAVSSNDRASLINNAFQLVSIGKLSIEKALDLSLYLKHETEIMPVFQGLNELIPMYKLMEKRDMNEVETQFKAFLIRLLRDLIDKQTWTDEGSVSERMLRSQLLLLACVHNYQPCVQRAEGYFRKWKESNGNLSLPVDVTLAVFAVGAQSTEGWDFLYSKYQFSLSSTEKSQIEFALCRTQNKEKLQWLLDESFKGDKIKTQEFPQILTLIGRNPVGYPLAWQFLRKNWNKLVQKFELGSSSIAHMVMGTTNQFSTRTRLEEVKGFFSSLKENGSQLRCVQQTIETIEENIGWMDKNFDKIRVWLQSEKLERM
* hit, by the source's call. A selection: hits, their analogues and other compounds. The true share with any hit is near 2.1%.

CO[C@H]1CN(C)C(=O)c2ccc(NC(=O)c3ccc(-c4ccccc4)cc3)cc2OC[C@@H](C)NC[C@H]1C was read as ARNT-TACC3 inh 5.5, CFTR F508del cor -6.5 and rRNA inh HTS -3.1.
`Cc1cc(/C=C2\C(=N)N3N=CSC3=NC2=O)c(C)n1Cc1ccccc1` gave ARNT-TACC3 inh -1.8, CFTR F508del cor -0.7, rRNA inh HTS -33.4*, PvdQ acylase 6.0 and ERAP1 HTS inh 9.1.
`Cc1cc(C(=O)OCC(=O)NCCc2ccc(S(N)(=O)=O)cc2)c2ccccc2n1` gave ARNT-TACC3 inh -4.3, CFTR F508del cor 3.2, rRNA inh HTS 3.5, PvdQ acylase -9.4 and ERAP1 HTS inh -4.1.
`COc1ccc(S(=O)(=O)N[C@H]2C=C[C@H](CC(=O)NCCc3ccccc3)O[C@H]2CO)cc1` gave ARNT-TACC3 inh -14.4, CFTR F508del cor -1.5, rRNA inh HTS -1.1 and ERAP1 HTS inh -0.6.
For Cc1ccccc1Nc1cccc2nonc12 the results were ARNT-TACC3 inh -5.4, rRNA inh HTS -39.6*, PvdQ acylase -3.5 and ERAP1 HTS inh -0.5.
`Oc1ccc(CNc2ccccc2)c2cccnc12` gave ARNT-TACC3 inh 48.2* and PvdQ acylase -0.6.
For COc1ccc(NC(=O)Nc2ccc3c(c2)C(=O)N([C@@H](C)CO)C[C@@H](C)[C@H](CN(C)S(=O)(=O)c2ccc(OC)cc2)OCCCC[C@H](C)O3)cc1 the results were ARNT-TACC3 inh -10.8, CFTR F508del cor -1.6 and rRNA inh HTS -0.4.
Cc1ccsc1C(=O)OCC(=O)Nc1ccc(Cl)cn1 was read as ARNT-TACC3 inh -8.7, CFTR F508del cor -2.1, rRNA inh HTS -22.9*, PvdQ acylase -20.7 and ERAP1 HTS inh 2.3.
CS(=O)(=O)Nc1ccc2c(c1)[C@H]1C[C@@H](CC(=O)NCCN3CCCCC3)O[C@H](CO)[C@H]1O2 was read as ARNT-TACC3 inh -6.9, CFTR F508del cor -0.7, rRNA inh HTS 0.3 and ERAP1 HTS inh -1.5.
`COc1ccc(Br)c(C(=O)OCC(=O)N2CCC(Cc3ccccc3)CC2)c1` gave ARNT-TACC3 inh -9.2, CFTR F508del cor 0.2, rRNA inh HTS -35.3*, PvdQ acylase 8.9 and ERAP1 HTS inh -3.4.
For CCC(CO)Oc1cc(NCc2cccc(Cl)c2)c2ncn(C(C)C)c2c1 (stereo not given) the results were rRNA inh HTS -22.0*, PvdQ acylase 0.6 and ERAP1 HTS inh -0.3.
O=[N+]([O-])c1ccc(Sc2cccc[n+]2[O-])c2nonc12 was read as ARNT-TACC3 inh 61.5*, CFTR F508del cor 45.1*, rRNA inh HTS 15.7, PvdQ acylase -1.8 and ERAP1 HTS inh 13.7.
Screening COc1ccc(OC)c2[nH]c(=O)c(CCNS(=O)(=O)c3ccc(Cl)cc3)cc12 returned ARNT-TACC3 inh 47.9* and PvdQ acylase -8.7.
Screening Cc1cc(C(=O)N2CC=C(c3ccccc3)CC2)c2ccccc2n1 returned CFTR F508del cor 9.9*, rRNA inh HTS -2.4, PvdQ acylase -17.8 and ERAP1 HTS inh 1.6.
For CCOC(=O)c1ccc2[nH]c3c(c2c1)CCCC3 the results were ARNT-TACC3 inh -8.9, CFTR F508del cor -2.2, rRNA inh HTS -27.4, PvdQ acylase -5.5 and ERAP1 HTS inh -1.4.
For Cn1c(N)c(C(=O)COC(=O)c2ccc(Cl)c(S(=O)(=O)N3CCCC3)c2)c(=O)n(C)c1=O the results were ARNT-TACC3 inh 9.2, CFTR F508del cor 0.2, rRNA inh HTS -25.9*, PvdQ acylase -16.7 and ERAP1 HTS inh 0.8.
CN(C(=O)COC(=O)c1cnc(Cl)c(Cl)c1)C1CCCCC1 was read as ARNT-TACC3 inh 11.9, CFTR F508del cor -0.8, rRNA inh HTS -14.2*, PvdQ acylase 1.2 and ERAP1 HTS inh 4.0.
For CO[C@H]1CN(C)C(=O)c2cc(NC(=O)Nc3cccc(F)c3)ccc2OC[C@@H](C)N(C(=O)C2CC2)C[C@H]1C the results were ARNT-TACC3 inh 0.1, CFTR F508del cor 0.5 and rRNA inh HTS -14.1.
Screening O=C(Nc1ccccc1C(=O)O)c1cc(S(=O)(=O)N2CCCCCC2)ccc1Cl returned CFTR F508del cor -0.4, rRNA inh HTS -43.5*, PvdQ acylase 4.4 and ERAP1 HTS inh -2.3.
Screening CCN1CCN(C(=O)CS(=O)(=O)Cc2nc(-c3ccccc3C)oc2C)CC1 returned ARNT-TACC3 inh 4.7, CFTR F508del cor 4.2, rRNA inh HTS 2.2, PvdQ acylase -6.6 and ERAP1 HTS inh 1.0.
`CC(=O)N1C[C@@H]2C(c3ccccc3)[C@H](C1)N2CC(F)(F)F` (stereo not given in full) gave rRNA inh HTS 0.4.
`COc1ccccc1C(C#N)c1cccc(Cl)n1` (stereo not given) gave ARNT-TACC3 inh -4.5, CFTR F508del cor -2.1, rRNA inh HTS -1.4, PvdQ acylase 116.3* and ERAP1 HTS inh -0.4.
Screening CC12CCC(C(=O)N(CSC(=S)N/N=C\c3ccccc3O)C1=O)C2(C)C (stereo not given) returned ARNT-TACC3 inh 65.6* and PvdQ acylase -2.7.
For COc1ccc(NC(=O)N(C)C[C@@H]2Oc3ncc(-c4ccc(F)cc4)cc3C(=O)N([C@H](C)CO)C[C@@H]2C)cc1 the results were ARNT-TACC3 inh -8.3, CFTR F508del cor 0.4, rRNA inh HTS -9.5 and ERAP1 HTS inh -0.7.
For Cc1c(Cl)cccc1NC(=O)CNC(=O)C1CC(=O)N(C2CCCC2)C1 (stereo not given) the results were ARNT-TACC3 inh 5.3, CFTR F508del cor 1.8, rRNA inh HTS 2.0, PvdQ acylase 1.6 and ERAP1 HTS inh 0.6.
`Cc1cccc(NC(=O)CSc2cn[nH]n2)c1` gave ARNT-TACC3 inh -5.4, CFTR F508del cor -0.4, rRNA inh HTS -3.2, PvdQ acylase -23.0 and ERAP1 HTS inh -2.1.
For C[C@@H]1CN([C@H](C)CO)C(=O)Cc2cc(NC(=O)CCCCCC(=O)Nc3ccccc3N)ccc2O[C@H]1CN(C)C the results were ARNT-TACC3 inh -23.6, CFTR F508del cor 0.6, rRNA inh HTS 2.9 and ERAP1 HTS inh 0.2.
Screening CCC(C(=O)OCC(=O)C1(O)CCC2C3CCC4=CC(=O)CCC4(C)C3C(O)CC21C)C(C)C (stereo not given) returned ARNT-TACC3 inh -1.4, CFTR F508del cor 8.2*, rRNA inh HTS 11.1, PvdQ acylase -8.7 and ERAP1 HTS inh 0.5.
O=C1C=CC(=O)c2c(O)c(CO)c(CO)c(O)c21 was read as ARNT-TACC3 inh 11.9*, CFTR F508del cor -0.9, rRNA inh HTS -17.8, PvdQ acylase 8.1 and ERAP1 HTS inh -0.7.
For Cc1ccc(Nc2nc(CSc3nnc(-c4ccncc4)n3C)cs2)cc1 the results were ARNT-TACC3 inh 7.2 and PvdQ acylase 6.0.
`CNC[C@@H]1Oc2ncc(C#Cc3ccc(F)cc3)cc2C(=O)N([C@H](C)CO)C[C@@H]1C` gave ARNT-TACC3 inh 0.4, CFTR F508del cor 3.2, rRNA inh HTS -1.2 and ERAP1 HTS inh 4.5.
